Source: PubChem BioAssay (NCATS)
Values joined by “and” are separate entries in the source; they are usually repeats but may differ in a detail not shown here. Equal values may be shown once. Inconclusive results are not listed. Some structures have more than one record in an assay (separate samples or runs), and their calls can disagree. Active and inactive are the calls of the source. Calls follow the shape of the dose curve; as a rule, active = well fitted cell-killing curve with a large enough effect; inconclusive = small, poorly fitted or top-dose-only effect; inactive = flat fitted curve, though single readings scatter.

Assay: Cellular viability qHTS for adrenocortical cancer (ACC) cell line NCI-H295R (AID 1963990); also: nearly all actives have a fitted effect of over 60% in size;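 as to activity change, negative = viability loss: 0% = DMSO only wells and -100% = full killing with cytotoxic reference compound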
Details: CellTiter-Glo ATP luminescence, 48 h; series mostly up to 46.1 µM; activity change, negative = viability loss: at the top concentration
Method in brief: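 Viability of NCI-H295R after 48 h of treatment (final up to 46 uM) measured through cellular ATP luminescence.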
Potency is read from the fitted curve at half-maximal effect.

**Q.** With `CCCC(=O)Nc1ccc(O)c(C(C)=O)c1` as the molecule, how does the “activity change, negative = viability loss” value read?
**A.** -14.2% (inactive)

**Q.** For `COc1ccc(/C=C/C(=O)Nc2ccccc2C(=O)O)cc1OC`, which “activity change, negative = viability loss” value is on record?
**A.** -19.4% (inactive)

**Q.** For `N#Cc1ccnc(N2C(=O)CC[C@H]2C(=O)N(c2cncc(F)c2)C(C(=O)NC2CC(F)(F)C2)c2ccccc2Cl)c1` (stereo not given in full), which “activity change, negative = viability loss” value is on record?
**A.** -5.95% (inactive)

**Q.** With `CC(=O)OCC(=O)[C@@]1(O)CCC2C3CCC4=CC(=O)CC[C@]4(C)C3[C@@H](O)C[C@@]21C` (stereo not given in full) as the molecule, how does the “activity change, negative = viability loss” value read?
**A.** -9.23% (inactive)

**Q.** Which Potency does the source give for `CCN1CCN(Cc2ccc(NC(=O)c3ccc(C)c(/C=C/c4cnc5[nH]ccc5c4OC)c3)cc2C(F)(F)F)CC1` here?
**A.** 6.31 µM (active)

**Q.** For `Nc1ncnc2c1ncn2[C@@H]1O[C@H](CO)[C@@H](O)[C@H]1O`, which “activity change, negative = viability loss” value is on record?
**A.** 23.8% (inactive)

**Q.** For `CC1(C)C(N(O)C(=O)Nc2ccc(Cl)cc2)N(c2ccc(Cl)cc2)C(=O)N1CC(=O)N/N=C/C=C/c1ccc([N+](=O)[O-])o1` (stereo not given), which Potency is on record?
**A.** 20 µM (active)

**Q.** With `Oc1ccc(Cl)cc1Cc1cc(Cl)ccc1O` as the molecule, how does the Potency read?
**A.** 5.17 µM (active)

**Q.** For `CNCC(O)c1ccc(O)c(O)c1` (stereo not given), which “activity change, negative = viability loss” value is on record?
**A.** -11% (inactive)

**Q.** For `CC(=NNC(=O)c1cccc(S(=O)(=O)N2CCOCC2)c1)c1cc(Cl)ccc1O`, which Potency is on record?
**A.** 4.47 µM (active)

**Q.** With `c1ccc(CN(CC2=NCCN2)c2ccccc2)cc1` as the molecule, how does the “activity change, negative = viability loss” value read?
**A.** -0.0998% (inactive)

**Q.** Which “activity change, negative = viability loss” value does the source give for `CCC1C(=O)OCC1Cc1cncn1C` (stereo not given) here?
**A.** -2.71% (inactive)

**Q.** For `NC(N)=NN=C(/C=C/c1ccc([N+](=O)[O-])o1)/C=C/c1ccc([N+](=O)[O-])o1`, which Potency is on record?
**A.** 1.03 µM (active)

**Q.** For `Cc1c[nH]c2ncnc(N3CCC(CN)(C(=O)Nc4cccc(OC(=O)N(C)C)c4)CC3)c12`, which Potency is on record?
**A.** inactive and 22.4 µM (active)

**Q.** For `C#C[C@]1(O)CC[C@H]2[C@@H]3CCc4cc(OC5CCCC5)ccc4[C@H]3CC[C@@]21C`, which Potency is on record?
**A.** 14.6 µM (active)
